These results are taken from PubChem BioAssay (NCATS).

A short description of test [1]: Quantitative high throughput screen for delayed death inhibitors of the malarial parasite plastid, 96 hour incubation (AID 488745). Also: nearly all actives have a fitted effect of over 70% in size. Also: potency is read from the fitted curve at half-maximal effect. In short, it runs like this:
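Decreased firefly luciferase luminescence indicates inhibited growth of reporter-integrated P. falciparum after two generations (96 h, 37 C, 5% CO2). Infected erythrocytes at 0.1% parasitemia, 2% hematocrit, in Albumax-supplemented RPMI 1640.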

Test [2] can be described thus: Quantitative high throughput screen for delayed death inhibitors of the malarial parasite plastid, 48 hour incubation (AID 488752). Also: nearly all actives have a fitted effect of over 65% in size. Also: potency is read from the fitted curve at half-maximal effect. In short, it runs like this: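 One-generation (48 h) growth assay: a decrease in luciferase signal from an integrated reporter in P. falciparum-infected red cells (0.1% parasitemia, 2% hematocrit) after compound exposure at 37 C indicates parasite inhibition.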

Test [3] deals with Thioredoxin reductase 1, cytoplasmic (Rattus norvegicus) (UniProt O89049). Briefly: qHTS Assay for Substrates of Mammalian Selenoprotein Thioredoxin Reductase 1 (TrxR1) (AID 488772).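 Also: series mostly up to about 57 µM; 0% is about no effect; a drop in NADPH fluorescence below the no-compound background marks a TrxR1 substrate.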 The method in brief: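 In this dual-purpose format, potential substrates are identified from the first fluorescence read after selenite addition, not from the 8-minute delta. Rat enzyme is preincubated with NADPH and then with compound at ~22 deg C.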

Test [4] shares this target. Briefly: qHTS Assay for Inhibitors of Mammalian Selenoprotein Thioredoxin Reductase 1 (TrxR1) (AID 488773). Also: nearly all actives have a fitted effect of over 40% in size. Also: potency is read from the fitted curve at half-maximal effect. The settings on record: Potency: inhibition. The method in brief: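 Inhibition is scored from the loss of NADPH fluorescence between first and last reads of an 8-min kinetic run. Selenite (400 uM) was the substrate, added after 15 min compound preincubation at room temperature.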
On the technique in general: In qHTS, concentration-response curves come from the screen itself.

In test [5] the target is Flap endonuclease 1 (Homo sapiens) (UniProt P39748). Briefly: qHTS Validation Assay for the Inhibitors of Human Flap endonuclease 1 (FEN1) (AID 488816). Also: potency is read from the fitted curve at half-maximal effect. In short, it runs like this: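 Enzyme reagent 10 nM; cpds pinned; 15 min RT preinc.; substrate 50 nM final; reads t=0 and 15 min; no-enzyme buffer wells as neg. control; normalized data, 4-parameter Hill fit.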
For test [6], the target named is M-phase phosphoprotein 8 (Homo sapiens) (UniProt Q99549). Briefly: qHTS Validation Assay for Inhibitors for MPP8 Chromodomain Interactions with Methylated Histone Tails (AID 488949). Also: nearly all actives have a fitted effect of over 55% in size. Also: potency is read from the fitted curve at half-maximal effect. The method in brief: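 50 nM MPP8 + 50 nM b-H3K9me3 peptide, PBS pH 7.4/0.01% Tween-20, 30 min RT; + cpd 30 min RT; + AlphaScreen donor/Ni-chelate acceptor beads 10 ug/mL final, 30 min dark; luminescence read.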

The target of test [7] is Methanococcus maripaludis chaperonin (MmCpn) (UniProt Q6LX38). Briefly: High-Throughput Screening for Modulators of Cytosolic Chaperonin Activity: MmCpn Primary Screen (AID 488978).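 Also: 50 nM MmCpn enzyme hydrolysing 30 µM ATP at 37 °C; 0% is about no effect.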 In short, it runs like this:
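Steps: chaperonin 50 nM final; add compound, 5 min RT; start with ATP, 30 uM final; hold 10 min at 37C; add ADP Transcreener HTRF reagent, 5 min; read ex 320, em 590 and 665 nm.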

For test [8], the target named is Thyrotropin receptor (Homo sapiens) (UniProt P16473). Briefly: qHTS Assay for Antagonists of the Thyroid Stimulating Hormone Receptor (AID 488980). Also: series mostly up to about 58 µM; 0% is about no effect. The method in brief: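 Readout is cAMP by HTRF competition between cellular cAMP and cAMP-d2 for a cryptate-labelled antibody. Antagonism was assessed in TSHR-transfected HEK293 cells stimulated with 4 nM TSH (EC80, final) in the presence of RO 20-1724.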

The target in test [9] is D(1A) dopamine receptor (Homo sapiens) (UniProt P21728). Briefly: HTS Assay for Allosteric Agonists of the Human D1 Dopamine Receptor: Primary Screen for Potentiators (AID 488982). Also: 0% is about no effect. The method in brief: (§1)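 Tetracycline-induced HEK293 Trex D1 cells with forced coupling to calcium, loaded with no-wash calcium dye; kinetic fluorescence read 180 s after compound addition for agonism, then a further 180 s after an EC20 dopamine challenge for potentiation.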

The target is the same in test [10]. Briefly: HTS Assay for Allosteric Agonists of the Human D1 Dopamine Receptor: Primary Screen for Antagonists (AID 488983).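 Also: calcium flux response to an EC80 dopamine challenge measured with no-wash dye; nearly all actives have a fitted effect of over 65% in size.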 Also: potency is read from the fitted curve at half-maximal effect. In short, it runs like this:
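Calcium-flux read-out in inducible HEK293 T-REx cells expressing D1, dye-loaded 30–90 min at room temperature. Kinetic reads: 180 s after compound (agonist phase), then 180 s after an EC80 dopamine challenge.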

For test [11], the target named is ATPase family AAA domain-containing protein 5 (Homo sapiens) (UniProt Q96QE3). Briefly: Validation screen for small molecules that inhibit ELG1-dependent DNA repair in human embryonic kidney (HEK293T) cells expressing luciferase-tagged ELG1 (AID 493107).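 Also: series mostly up to about 46 µM; % is scaled to controls: 0 for no effect and ±100 for the full control effect; inhibitors lower the ELG1-luciferase luminescence signal; nearly all actives have a fitted effect of over 70% in size.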 In short, it runs like this: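 Luciferase read-out, ONE-Glo, 30 min at room temperature, follows 16 h co-exposure at 37 C of compound and the DNA-damaging agent 5-fluorouridine. Cells: HEK293T with ELG1-luciferase fusion, 2,000 per well, DMSO as vehicle.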

The target in test [12] is Thyrotropin-releasing hormone receptor (Homo sapiens) (UniProt P34981). Briefly: qHTS for Small Molecule Agonists and Allosteric Enhancers of Human TRH Receptor: Validation Screen for Agonists (AID 493127;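 active = calcium activation more than 3 SD above the typical response in the agonist read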;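 also: intracellular calcium rise by fluo-8 fluorescence before TRH EC20 addition; 0% is about no effect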). To be noted: TRH receptor agonist cell assay; at 2 µM; stronger effect = higher value. In short, it runs like this: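 Compound-evoked intracellular calcium release in fluo-8-loaded TRHR cells, read kinetically on FDSS (Ex 480/Em 530, 1 s/cycle) after 23 nL pintool transfer. Agonist phase preceded 10 nM TRH EC20 addition.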

Test [13] is described as follows: Nrf2 qHTS screen for inhibitors: Validation (AID 493153; active = well fitted inhibition curve with a large enough effect in the main read-out, with a control signal flat, not every such curve was filed as active; also: potency is read from the fitted curve at half-maximal effect). The settings on record: Potency: luciferase luminescence; viability change: measured here: cytotoxicity max response. The method in brief:
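Concentration-response on A549 ARE_Fluc reporter cells exposed 18-24 h at 37 C, 5% CO2. Cytotoxicity read first by CellTiter-Fluor fluorescence (Ex 405/Em 525), then Nrf2 inhibition by BugLite luminescence after 15 min.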

A short description of test [14]: qHTS for Inhibitors of Cell Surface uPA Generation: Validation Assay (AID 493164).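 Also: RAW 264.7 macrophage cells exposed to compound for 18 h; 0% is about no effect.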 In short, it runs like this:
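ATP-Lite luminescence read-out: ATP remains high when uPA activity-dependent LF translocation into the cytoplasm is blocked. RAW 264.7 cells, 18 h compound exposure at 37 C; 7-point titration, 2.45 nM to 38.3 uM final.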

Test [15] deals with Transient receptor potential cation channel subfamily V member 1 (Homo sapiens) (UniProt Q8NER1). Briefly: HTS Assay for Compounds that Act as Enhancers of the Vanilloid Receptor 1 (AID 488979). Also: 0% is about no effect. The method in brief:
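TRPV1 cells loaded with Fluo-8 calcium dye; compound added and Ca2+ signal (ex 480/em 520 nm) followed 3 min, then capsaicin at EC20 added and read 2 more min to detect enhancement.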

The target of test [16] is D(1A) dopamine receptor (Homo sapiens) (UniProt P21728). Briefly: HTS Assay for Allosteric Agonists of the Human D1 Dopamine Receptor: Primary Screen for Agonists (AID 488981). Also: 0% is about no effect. In short, it runs like this:
as §1

The nature of test [17]: Validation screen for small molecules that induce genotoxicity in human embryonic kidney (HEK293T) cells expressing luciferase-tagged ELG1 (AID 493106). Also: 0% is about no effect. The method in brief: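 ELG1-luciferase reporter readout (ONE-Glo, 30 min, room temperature) after 16 hr compound treatment at 37 °C of HEK293T cells at 2,000 per well. Rising luminescence flags genotoxic stress.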
Test [18] concerns the target Chromobox protein homolog 1 (Homo sapiens) (UniProt P83916). Briefly: qHTS Validation Assay for Inhibitors of HP1-beta Chromodomain Interactions with Methylated Histone Tails (AID 488953).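 Also: loss of AlphaScreen luminescence from HP1-beta binding biotinylated H3K9me3 peptide; series mostly up to about 110 µM; % is scaled to controls: 0 for no effect and ±100 for the full control effect; nearly all actives have a fitted effect of over 50% in size.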 The method in brief: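 AlphaScreen proximity signal from streptavidin donor and nickel chelate acceptor beads (final 10 ug/mL) after 30 min dark incubation. Compounds had 30 min at room temperature with preformed complex of 50 nM HP1-beta and 50 nM b-H3(1-18)K9me3 in PBS pH 7.4 with 0.01% Tween-20.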

In test [19] the target is ATP-dependent 6-phosphofructokinase (Trypanosoma brucei brucei) (UniProt O15648). Briefly: qHTS Assay to Find Inhibitors of T. brucei phosphofructokinase: hit validation (AID 492961).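 Also: luminescence reports ADP formed as PFK phosphorylates fructose-6-phosphate with ATP; series mostly up to about 51 µM; % is scaled to controls: 0 for no effect and ±100 for the full control effect.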 The method in brief:
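Inhibition of parasite PFK is measured as reduced ADP formation, quantified via luciferase after ATP depletion. Assay used 0.1 mM ATP, 0.5 mM F6P, 1.25 nM enzyme, 45 min incubation.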

The structures appear in SMILES notation. Results filed as inconclusive are left out. Active and inactive are the calls of the source. Unless noted, calls follow the shape of the dose curve; as a rule, active = well fitted curve in the direction sought with a large enough effect; inconclusive = small, poorly fitted or top-dose-only effect, or another doubt; inactive = no such curve, though single readings can be large; an effect the other way counts as inactive or inconclusive.

Sequence of M-phase phosphoprotein 8 (Homo sapiens) (Q99549 whole entry, looked up): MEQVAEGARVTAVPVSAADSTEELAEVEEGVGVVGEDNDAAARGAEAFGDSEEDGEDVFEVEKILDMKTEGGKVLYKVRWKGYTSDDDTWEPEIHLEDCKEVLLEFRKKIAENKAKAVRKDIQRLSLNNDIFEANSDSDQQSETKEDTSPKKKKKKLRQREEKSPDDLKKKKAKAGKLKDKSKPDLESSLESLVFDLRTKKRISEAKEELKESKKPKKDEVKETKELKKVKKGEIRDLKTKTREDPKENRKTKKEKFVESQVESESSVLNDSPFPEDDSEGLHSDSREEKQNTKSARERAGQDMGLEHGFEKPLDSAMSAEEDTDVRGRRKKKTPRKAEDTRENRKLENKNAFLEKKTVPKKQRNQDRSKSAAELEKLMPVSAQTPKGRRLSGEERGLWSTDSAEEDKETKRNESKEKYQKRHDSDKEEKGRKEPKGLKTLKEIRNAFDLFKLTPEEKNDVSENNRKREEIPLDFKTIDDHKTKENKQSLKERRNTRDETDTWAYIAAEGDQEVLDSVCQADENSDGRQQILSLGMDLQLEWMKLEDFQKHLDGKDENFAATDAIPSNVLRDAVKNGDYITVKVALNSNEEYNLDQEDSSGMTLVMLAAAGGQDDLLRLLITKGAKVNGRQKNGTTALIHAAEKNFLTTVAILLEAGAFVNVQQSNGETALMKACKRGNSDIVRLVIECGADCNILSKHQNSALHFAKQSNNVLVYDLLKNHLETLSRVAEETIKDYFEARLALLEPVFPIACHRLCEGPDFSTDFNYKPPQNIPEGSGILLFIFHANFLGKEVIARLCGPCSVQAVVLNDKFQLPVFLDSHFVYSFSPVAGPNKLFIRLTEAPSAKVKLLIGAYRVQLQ
Sequence of ATPase family AAA domain-containing protein 5 (Homo sapiens) (Q96QE3 whole entry, looked up, the tested form may be a part): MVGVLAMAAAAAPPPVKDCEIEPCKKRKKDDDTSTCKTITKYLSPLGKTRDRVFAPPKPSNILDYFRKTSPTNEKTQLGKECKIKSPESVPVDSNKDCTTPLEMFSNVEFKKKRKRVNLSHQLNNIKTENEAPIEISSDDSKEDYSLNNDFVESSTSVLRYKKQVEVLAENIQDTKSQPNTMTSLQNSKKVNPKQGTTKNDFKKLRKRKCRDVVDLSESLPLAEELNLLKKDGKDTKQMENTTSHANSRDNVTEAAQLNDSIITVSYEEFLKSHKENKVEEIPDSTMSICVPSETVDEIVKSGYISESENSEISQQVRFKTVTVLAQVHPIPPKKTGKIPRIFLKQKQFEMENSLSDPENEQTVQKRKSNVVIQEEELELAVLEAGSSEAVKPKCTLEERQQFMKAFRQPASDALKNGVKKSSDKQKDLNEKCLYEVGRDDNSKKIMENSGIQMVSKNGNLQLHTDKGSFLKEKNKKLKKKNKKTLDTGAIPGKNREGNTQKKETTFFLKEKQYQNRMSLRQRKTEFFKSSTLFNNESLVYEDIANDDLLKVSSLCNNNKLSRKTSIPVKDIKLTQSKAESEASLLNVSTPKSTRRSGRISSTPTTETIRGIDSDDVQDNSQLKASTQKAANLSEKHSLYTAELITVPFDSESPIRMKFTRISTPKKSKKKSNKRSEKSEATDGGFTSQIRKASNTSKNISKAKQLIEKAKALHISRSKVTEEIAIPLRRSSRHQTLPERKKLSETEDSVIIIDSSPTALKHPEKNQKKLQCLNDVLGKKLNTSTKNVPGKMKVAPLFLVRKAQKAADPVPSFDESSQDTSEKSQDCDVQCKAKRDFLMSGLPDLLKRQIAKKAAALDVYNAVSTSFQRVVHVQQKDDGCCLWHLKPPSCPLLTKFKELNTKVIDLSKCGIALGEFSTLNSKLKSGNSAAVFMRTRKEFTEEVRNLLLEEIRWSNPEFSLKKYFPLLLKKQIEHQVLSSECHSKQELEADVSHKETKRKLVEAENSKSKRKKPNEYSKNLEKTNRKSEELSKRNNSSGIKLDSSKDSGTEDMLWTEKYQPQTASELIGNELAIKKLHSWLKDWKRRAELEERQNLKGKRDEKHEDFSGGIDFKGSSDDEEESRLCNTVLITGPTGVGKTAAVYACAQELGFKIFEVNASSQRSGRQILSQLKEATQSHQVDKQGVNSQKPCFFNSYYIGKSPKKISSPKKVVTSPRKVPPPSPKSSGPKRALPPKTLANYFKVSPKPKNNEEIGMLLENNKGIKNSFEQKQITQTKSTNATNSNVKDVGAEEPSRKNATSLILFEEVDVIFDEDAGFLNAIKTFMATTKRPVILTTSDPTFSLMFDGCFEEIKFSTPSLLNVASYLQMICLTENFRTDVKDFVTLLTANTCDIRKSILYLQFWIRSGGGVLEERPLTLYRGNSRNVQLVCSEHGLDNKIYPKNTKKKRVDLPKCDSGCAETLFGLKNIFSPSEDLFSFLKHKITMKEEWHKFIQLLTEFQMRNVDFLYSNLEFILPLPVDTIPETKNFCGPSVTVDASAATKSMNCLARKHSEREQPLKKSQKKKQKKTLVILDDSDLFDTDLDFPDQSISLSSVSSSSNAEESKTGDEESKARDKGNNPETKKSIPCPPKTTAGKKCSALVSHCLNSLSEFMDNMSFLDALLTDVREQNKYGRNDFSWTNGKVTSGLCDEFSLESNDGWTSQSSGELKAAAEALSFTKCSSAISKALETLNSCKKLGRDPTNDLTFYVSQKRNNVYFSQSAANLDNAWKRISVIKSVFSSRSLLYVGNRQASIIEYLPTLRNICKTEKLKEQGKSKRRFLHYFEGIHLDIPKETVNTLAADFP
Sequence of Flap endonuclease 1 (Homo sapiens) (P39748 whole entry, looked up): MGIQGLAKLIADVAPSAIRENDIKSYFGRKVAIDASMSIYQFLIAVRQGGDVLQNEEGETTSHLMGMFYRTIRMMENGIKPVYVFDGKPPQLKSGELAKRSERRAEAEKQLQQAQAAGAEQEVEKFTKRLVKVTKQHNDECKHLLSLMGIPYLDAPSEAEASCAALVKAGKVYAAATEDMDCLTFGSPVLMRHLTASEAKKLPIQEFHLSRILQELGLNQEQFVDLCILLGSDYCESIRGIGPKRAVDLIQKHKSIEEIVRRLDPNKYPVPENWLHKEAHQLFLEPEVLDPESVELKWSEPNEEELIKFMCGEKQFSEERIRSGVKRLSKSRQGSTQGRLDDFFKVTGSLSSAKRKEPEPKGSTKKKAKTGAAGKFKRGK
Sequence of Transient receptor potential cation channel subfamily V member 1 (Homo sapiens) (Q8NER1 whole entry, looked up): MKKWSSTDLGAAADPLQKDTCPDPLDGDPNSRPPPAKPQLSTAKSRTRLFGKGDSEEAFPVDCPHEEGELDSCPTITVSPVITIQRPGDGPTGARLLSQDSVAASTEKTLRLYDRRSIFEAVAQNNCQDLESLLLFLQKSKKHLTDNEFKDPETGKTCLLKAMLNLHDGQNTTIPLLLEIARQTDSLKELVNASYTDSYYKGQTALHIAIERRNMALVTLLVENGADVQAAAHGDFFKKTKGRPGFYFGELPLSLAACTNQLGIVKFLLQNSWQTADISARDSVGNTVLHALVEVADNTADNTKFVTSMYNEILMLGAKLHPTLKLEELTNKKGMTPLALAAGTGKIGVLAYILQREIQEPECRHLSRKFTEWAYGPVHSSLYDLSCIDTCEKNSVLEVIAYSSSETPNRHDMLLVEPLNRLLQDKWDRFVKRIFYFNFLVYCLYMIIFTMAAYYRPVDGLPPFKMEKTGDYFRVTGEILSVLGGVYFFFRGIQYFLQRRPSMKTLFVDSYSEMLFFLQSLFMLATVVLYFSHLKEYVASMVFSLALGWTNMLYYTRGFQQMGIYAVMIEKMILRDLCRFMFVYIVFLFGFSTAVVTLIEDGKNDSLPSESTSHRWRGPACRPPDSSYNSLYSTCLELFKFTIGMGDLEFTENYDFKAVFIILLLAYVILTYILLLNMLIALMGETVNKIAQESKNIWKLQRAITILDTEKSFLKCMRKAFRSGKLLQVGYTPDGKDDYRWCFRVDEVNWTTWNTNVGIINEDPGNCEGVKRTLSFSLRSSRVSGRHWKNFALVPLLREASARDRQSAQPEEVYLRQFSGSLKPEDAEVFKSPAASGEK
Sequence of Thyrotropin receptor (Homo sapiens) (P16473 whole entry, looked up): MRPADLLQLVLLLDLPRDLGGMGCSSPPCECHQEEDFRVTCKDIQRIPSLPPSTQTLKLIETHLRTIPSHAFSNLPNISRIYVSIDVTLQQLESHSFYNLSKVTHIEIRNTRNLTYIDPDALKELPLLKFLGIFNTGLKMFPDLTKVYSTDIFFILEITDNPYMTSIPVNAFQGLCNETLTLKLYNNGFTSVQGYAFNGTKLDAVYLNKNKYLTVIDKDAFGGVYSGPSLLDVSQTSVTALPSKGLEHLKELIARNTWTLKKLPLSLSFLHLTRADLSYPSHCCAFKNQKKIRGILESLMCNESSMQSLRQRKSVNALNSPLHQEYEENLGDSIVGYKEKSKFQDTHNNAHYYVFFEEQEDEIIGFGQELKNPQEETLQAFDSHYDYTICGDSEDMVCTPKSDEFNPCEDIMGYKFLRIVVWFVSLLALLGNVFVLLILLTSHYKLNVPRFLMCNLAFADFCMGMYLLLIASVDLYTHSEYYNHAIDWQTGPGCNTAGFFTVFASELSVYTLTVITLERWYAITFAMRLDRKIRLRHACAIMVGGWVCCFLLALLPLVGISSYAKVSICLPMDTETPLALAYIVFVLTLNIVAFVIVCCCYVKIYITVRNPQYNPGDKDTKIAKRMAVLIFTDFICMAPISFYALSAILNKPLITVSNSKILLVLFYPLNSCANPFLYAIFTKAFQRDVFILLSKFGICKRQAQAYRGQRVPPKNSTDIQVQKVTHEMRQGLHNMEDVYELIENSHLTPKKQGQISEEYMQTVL
Sequence of Thyrotropin-releasing hormone receptor (Homo sapiens) (P34981 whole entry, looked up): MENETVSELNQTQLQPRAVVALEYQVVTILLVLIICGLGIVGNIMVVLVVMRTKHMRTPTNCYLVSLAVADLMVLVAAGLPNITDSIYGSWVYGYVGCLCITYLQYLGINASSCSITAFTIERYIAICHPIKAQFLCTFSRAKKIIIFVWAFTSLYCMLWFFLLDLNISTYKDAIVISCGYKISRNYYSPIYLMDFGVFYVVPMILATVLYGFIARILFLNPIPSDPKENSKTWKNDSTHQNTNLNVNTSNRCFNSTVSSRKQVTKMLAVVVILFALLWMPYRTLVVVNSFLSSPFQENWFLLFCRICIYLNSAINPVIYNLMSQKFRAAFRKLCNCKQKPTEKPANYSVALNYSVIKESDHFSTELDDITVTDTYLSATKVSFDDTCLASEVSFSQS

With `C[C@H](N)CN1CCc2ccc(Br)cc21`, the Potency entry in test [1], in test [2], in test [4], in test [5], in [6] and in [9] was “inactive” throughout. Further, the Potency entry in test [10], in [11] and in test [13] was “inactive” each time. Further, the call in [3], in test [7], in test [8] and in test [14] was inactive. The activation in test [12] is 0.625% (inactive). Moreover, the viability change in test [13] is -2.43%.

In the case of `Cc1o[nH]c(=O)c1CC(N)C(=O)O` (stereo unspecified), the Potency entry in [1], in test [2], in [4], in test [5], in [6] and in [16] was “inactive” each time. The Potency result in [9], in test [10], in test [11] and in test [13] was “inactive” each time. Moreover, the result in [3], in test [7], in test [15] and in test [14] was inactive. Moreover, the viability change in [13] stood at 2.81%.

Take `NCC(CP(=O)(O)O)c1ccc(Cl)cc1` (stereo unspecified): the Potency entry in test [1], in test [2], in test [4], in test [5], in test [6] and in test [16] was “inactive” each time. Moreover, the Potency result in test [9], in test [10], in test [17] and in [13] was “inactive” each time. In addition, the compound was called inactive in test [3], in test [7], in [15] and in test [14]. In addition, in test [12], the activation was 0.5% (inactive). Also, in test [13], the viability change came out at 3.89%.

In the case of `NCC(O)c1cc(O)c(O)cc1F` (stereo unspecified), the Potency entry in [1], in test [2], in test [9], in [11] and in test [13] was “inactive” in each case. The compound was called inactive in test [3], in test [7], in [15], in test [8] and in test [14]. The Potency in [5] was 2670 nM (active); in [6], 18900 nM (active); in test [10] it was 2510 nM (active). Also, in [12], the activation is 1.38% (inactive). In addition, the viability change in test [13] is -0.467%.

With `C[N+]1(C)CCC(OC(=O)C(c2ccccc2)c2ccccc2)CC1`, the figures for the Potency in [1] and in test [2] were 2080 nM (active) and 9280 nM (active), respectively. Besides, the Potency result in test [6] was “inactive”. Besides, the outcome in test [15] and in [8] was inactive. For the same compound, the activation in test [12] was 0.125% (inactive).

Regarding `O=S1(=O)N(CCN2CC=C(c3c[nH]c4cc(F)ccc34)CC2)c2cccc3c2N1CCC3`, the Potency in [1] is 465 nM (active); in [2] it was 1470 nM (active); in test [13] it was 23100 nM (active). The outcome in test [3], in test [7], in [15] and in test [14] was inactive. Also, the Potency result in test [4], in test [16] and in test [9] was “inactive” throughout. Besides, in test [12], the activation was 52.8% (active). For the same compound, the viability change in [13] is -15.7%.

Consider `CC(N)[C@H](O)c1ccc(O)c(O)c1` (stereo partly specified), for which the Potency result in test [1], in [2], in test [16], in [9], in test [10] and in test [17] was “inactive” in each case. Moreover, in test [11], the Potency entry was “inactive”. For the same compound, the result in test [3], in test [7], in test [15] and in test [14] was inactive. For the same compound, the Potency in test [4] was 11900 nM (active); in [5] it was 2670 nM (active); in [6], 29900 nM (active). Also, in [12], the activation is 1.12% (inactive).

Regarding `CCN(CCCl)Cc1ccccc1Br`, the Potency entry in test [1], in test [2], in test [6], in test [18], in test [16] and in test [9] was “inactive” throughout. For the same compound, the Potency entry in [17] and in test [11] was “inactive” in each case. Further, the compound was called inactive in [3], in test [7], in test [15] and in test [14]. Further, in test [12], the activation was -8% (inactive).

As for `COc1ccc(OC)c(C(O)C(C)N)c1` (stereo unspecified), the Potency entry in test [1], in test [2], in [5], in [6], in test [18] and in test [16] was “inactive” throughout. The Potency result in [9], in test [10], in [19], in [11] and in test [13] was “inactive” throughout. For the same compound, the compound was called inactive in [3], in [7], in test [15] and in test [14]. The activation in test [12] was 1.12% (inactive). For the same compound, in test [13], the viability change is -6.5%.

`CC(C)CC(NP(=O)(O)O[C@@H]1O[C@@H](C)[C@H](O)[C@@H](O)[C@H]1O)C(=O)NC(Cc1c[nH]c2ccccc12)C(=O)O` (stereo partly specified): the Potency entry in test [1], in test [2], in test [5] and in [6] was “inactive” throughout. Also, the result in [15] and in test [8] was inactive. Also, in test [12], the activation was 1.38% (inactive).
